# Assay outcomes as filed in PubChem BioAssay.
# RecA intein inh – Mtb RecA intein splicing inhibitors, primary screen, biochemical, fluorescence, HTS; Protein RecA (Mycobacterium tuberculosis (strain ATCC 25618 / H37Rv)), P9WHJ3; 290,000 compounds, 0.75% hits; cell-free RecA intein splicing; inhibition, % (no concentration beside the values); in the data active = inhibition above about 30%; inconclusive = no clear call, values can overlap the other calls
# FBA Mtb inh – Mtb FBA enzyme inhibitors, primary screen, biochemical, fluorescence, strain H37Rv | Fructose-bisphosphate aldolase (Mycobacterium tuberculosis (strain ATCC 25618 / H37Rv)), … | purified M. tuberculosis FBA, fluorescence read-out | AID 588726, 2011 | 360,000 compounds, 2.3% hits | inhibition, % at 1 µM
# GDH-TPI counter-1 – GDH-TPI coupling enzyme inhibitors, primary screen, artefact control for M. tuberculosis FBA inhibitor project, biochemical, absorbance, full deck; GDH-TPI coupled enzyme counterscreen, NADH absorbance; inhibition, % at 4.8 µM; 360,000 compounds, 1.2% hits; in the data active = inhibition above about 30%
# Mtb bLac sens – beta-lactam sensitization of Mtb H37Rv, H37Rv. M. tuberculosis H37Rv growth with meropenem, percent inhibition. 330,000 compounds, 0.27% hits. AID 434955, 2010. inhibition, % at 25 µM; call rule not given here;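 note: growth measured after seven days incubation then overnight dye step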
# CCHFV vOTU inh – CCHFV vOTU protease inhibitors, primary screen, biochemical, Pep-AMC substrate, fluorescence. inhibition, % at 11.5 µM. Crimean-Congo hemorrhagic fever virus L polyprotein viral ovarian tumor (vOTU) protease …. 370,000 compounds, 0.55% hits. AID 651958, 2012; in the data active = inhibition above about 30%
# Mtb FBA inh conf – M. tuberculosis aldolase blockers, biochemical, fluorescence, strain H37Rv, confirmation; shares compounds with FBA Mtb inh; AID 651616, 2012; 5,600 compounds, 78% hits; inhibition, % at 1 µM; purified M. tuberculosis FBA, fluorescence read-out
# GDH-TPI counter-2 – GDH-TPI coupling enzyme inhibitors, artefact control for M. tuberculosis FBA inhibitor project, biochemical, fluorescence, high throughput | shares compounds with FBA Mtb inh | GDH-TPI coupled enzyme counterscreen | inhibition, % at 1 µM | 5,600 compounds, 81% hits | AID 652141, 2013; in the data active = inhibition above about 10%
# GDH-TPI dose – GDH-TPI coupling enzyme inhibitors, dose response, artefact control for M. tuberculosis FBA inhibitor project, biochemical, fluorescence, IC50. shares compounds with FBA Mtb inh. GDH-TPI coupled enzyme assay, artifact counterscreen. IC50, µM. 170 compounds, 79% hits. AID 652145, 2013; call rule not given here
# A number is an active result; - = inactive; ? = inconclusive; . = no result given; + = active, no number. Hits are enriched below; roughly 4.2% of the tested compounds scored in any of these assays. Cut-off read from the data, not from the text of the source, unless noted: active = inhibition above about 27%; inactive = the rest.
SMILES,RecA intein inh,FBA Mtb inh,GDH-TPI counter-1,Mtb bLac sens,CCHFV vOTU inh,Mtb FBA inh conf,GDH-TPI counter-2,others
COc1ccc(NC(=O)c2cccc3ccccc23)cc1OC,.,-,-,.,-,.,.,
CC1=CC(=O)C(C(C)C)=C/C1=N\OC(=O)c1cccc2nc(C)oc12,-,32,-,-,-,69,59,
COc1cc2oc(=O)ccc2cc1[C@H](O)[C@@H](O)C(C)(C)O,.,49,-,-,-,47,32,
CC(C)CC1C(C#N)=C(N)Oc2c1c(=O)oc1ccccc21 (stereo unspecified),-,-,-,-,-,.,.,
CCOC(=O)[C@]12CCCC=C1N(Cc1ccc(OC)cc1)C(=O)[C@@H]2CC(=O)N1CCC(c2ccccc2)CC1,.,.,.,.,-,.,.,
c1cc(Nc2ncnc3sc4c(c23)CCC4)ccn1,-,60.1,-,-,-,-,-,
O=C(c1ccccc1)c1ccc(OCC(O)CN2CCOCC2)cc1 (stereo unspecified),-,76,-,-,-,-,-,GDH-TPI dose=-
CC1CN(C(=O)c2cc(-c3ccc(Cl)s3)nc3ccccc23)CC(C)O1 (stereo unspecified),-,64.8,-,-,-,75.7,60.0,
CCn1c(=O)c2cc(C(=O)NCCN3CCOCC3)sc2c2ccccc21,-,75,-,-,-,198,162,
COc1ccc(-c2cc(C(=O)NC3CCCC3)c3ccccc3n2)cc1,-,41,-,-,-,72,55,
COc1cc(/C=N/NC(=O)c2cc(-c3cccc(Br)c3)nc3ccccc23)cc(OC)c1O,-,-,-,-,-,.,.,
COc1ccc(C2Nc3ccccc3C(=O)N2NS(C)(=O)=O)c(OC)c1 (stereo unspecified),-,28,-,-,-,-,-,
CCN(CC)C(=O)CC[C@H]1CC[C@]2(CCCN(c3ccccc3)C2)O1,.,.,.,.,-,.,.,
Cc1c(NC(=O)C2CCCN(S(=O)(=O)c3ccc(F)cc3)C2)c(=O)n(-c2ccccc2)n1C (stereo unspecified),.,.,.,.,-,.,.,
CC(NC(=O)c1ccccc1NS(C)(=O)=O)c1ccccc1 (stereo unspecified),-,42,-,-,-,133,106,
COc1ccc(-c2coc3c(CN4CCOCC4)c(O)ccc3c2=O)cc1,-,41,-,-,-,63,50,
COC(=O)C1CN(Cc2ccccc2)CCS(=O)(=O)N1Cc1cn(Cc2ccc(Cl)cc2)nn1 (stereo unspecified),.,.,.,.,-,.,.,
Cc1cc(NC(=O)c2ccc(NS(=O)(=O)c3ccccc3F)cc2)no1,.,.,.,.,-,.,.,
COc1ccc(C2C(C(=O)N3CCN(c4ccccc4C)CC3)CC(=O)N2c2ccc(OC)cc2)cc1 (stereo unspecified),.,.,.,.,-,.,.,
CCCCNC(=O)C[C@H]1C[C@@]2(C(=O)OC)C(=C[C@H](C(C)C)O[C@@H]2C2CC2)N(Cc2ccc3c(c2)OCO3)C1=O,.,.,.,.,-,.,.,
CCNC(=S)Nc1ccc2c(c1)c(=O)n(C)n2CC=C(C)C,.,62.6,-,.,-,184.6,151.9,
Cc1cc(-c2ccccc2)n2ncc(C#N)c2n1,-,55.1,-,-,-,-,-,
CCN(CC)CC(=O)NN=C(c1ccccc1)c1ccccc1,-,-,-,-,-,.,.,
CCCCN(Cc1ccco1)C(=O)c1cc2c(=O)[nH]c3ccc(C)cc3c2s1,-,-,-,-,-,.,.,
Cn1c(=O)oc2cc(S(=O)(=O)N3CCN(c4cccc(C(F)(F)F)c4)CC3)ccc21,.,.,.,.,-,.,.,
SMILES,RecA intein inh,FBA Mtb inh,GDH-TPI counter-1,Mtb bLac sens,CCHFV vOTU inh,Mtb FBA inh conf,GDH-TPI counter-2,others
COC(=O)C(C)Oc1cc(C)cc2oc(=O)c3c(c12)CCCC3 (stereo unspecified),-,57.0,-,-,-,59.1,51.0,
CCOC(=O)c1cccc(S(=O)(=O)N(CCO)Cc2cc3cc(OC)c(OC)cc3[nH]c2=O)c1,-,-,-,-,-,.,.,
Oc1cccc(Nc2ncnc3ccccc23)c1,-,-,-,-,-,.,.,
CCOc1ccc(C2CC=C(C(=O)O)CN2S(=O)(=O)c2ccc(C)cc2)cc1 (stereo unspecified),.,.,.,.,-,.,.,
COc1cccc(-c2nc(C(=O)NCCCN3CCOCC3)cc3c2[nH]c2ccccc23)c1,-,38.4,-,-,-,-,-,
CCCCn1c(-c2ccc(Cl)c(Cl)c2)nc2cc3[nH]c(=O)c(C(C)C)nc3cc21,-,-,-,-,-,.,.,
Cc1cccc(C(=O)N2CCN(CCNC(=O)C(=O)Nc3ccc(F)cc3)CC2)c1,-,-,-,-,-,.,.,
CC(C)C[C@H](NC(=O)C1CCCC1)C(=O)N1CCC[C@H]1C(=O)NCc1ccccc1,.,.,.,.,-,.,.,
COc1cccc(-c2c(-c3cc(OC)cc(OC)c3)n(C)c3ccc(-c4cccc5[nH]ccc45)cc23)c1,.,54,-,-,-,+,+,
COc1ccc(-c2ccc3c(c2)c(C#Cc2ccsc2)c(-c2cc(OC)cc(OC)c2)n3C)cc1,.,-,-,-,-,.,.,
COc1cc2cc(CN(CCO)S(=O)(=O)c3ccccc3Cl)c(=O)[nH]c2cc1OC,-,48.6,32.6,-,-,118.3,100.8,
CCN1C(=O)[C@H]2[C@@H](c3ccc(-c4ccc(OC)cc4)cc3)N[C@@](C)(C(=O)OC)[C@H]2C1=O,-,99.8,-,-,-,134.9,93.6,
CC(C)CC(c1nc2ccccc2[nH]1)n1c(-c2ccccc2Br)nc2ccccc21 (stereo unspecified),.,-,.,.,-,.,.,
O=C(O)/C=C\C(=O)Nc1ccccc1C(=O)NC1CCCCC1,-,52.2,-,-,-,-,-,
COc1ccccc1Cc1c(-c2ccc(Cl)cc2)nc2ccc(C)cn12,.,.,.,.,-,.,.,
CCCn1nc2cc(C(=O)NCCc3cccs3)ccc2c1OCC,-,55,-,-,-,-,-,
CCOC(=O)COc1ccc2c(c1)C(=O)CC1(CCCCC1)O2,-,53.2,-,-,-,89.1,76.6,
CCn1c(SCC(=O)NN=Cc2cccc(OCc3ccccc3)c2)nnc1-c1ccc(OC)c(OC)c1,.,.,.,.,-,.,.,
O=C1c2ccccc2NC(c2cccc(F)c2)N1Cc1ccccc1 (stereo unspecified),-,57.9,-,-,-,97.0,81.3,
COc1ccc(Cn2ccc3ccc(-c4ccc5ccn(C(=O)C6CC6)c5c4)cc32)cc1,.,.,.,.,-,.,.,
